Screens: PubChem BioAssay, National Center for Advancing Translational Sciences (NCATS)
This is a sample that favours compounds with a hit; in the whole collection about 2.2% have one here.
IDH1 R132H inh: human IDH1 R132H inhibition | IDH1-R132H enzyme, NADPH consumption, diaphorase/resazurin fluorescence | Potency, µM (series often up to 76.6 µM), for the others: at the highest dose activity change, negative = inhibition, usual class: inhibitors | 390,000 tested, 0.093% active | AID 602179; further: potency means the concentration at half of the fitted maximal effect; on the % scale 0 is the no-effect control and ±100 the full control effect; nearly all actives have a fitted effect of over 65% in size
Target sequence (O75874 whole entry R132H, stated change not applied): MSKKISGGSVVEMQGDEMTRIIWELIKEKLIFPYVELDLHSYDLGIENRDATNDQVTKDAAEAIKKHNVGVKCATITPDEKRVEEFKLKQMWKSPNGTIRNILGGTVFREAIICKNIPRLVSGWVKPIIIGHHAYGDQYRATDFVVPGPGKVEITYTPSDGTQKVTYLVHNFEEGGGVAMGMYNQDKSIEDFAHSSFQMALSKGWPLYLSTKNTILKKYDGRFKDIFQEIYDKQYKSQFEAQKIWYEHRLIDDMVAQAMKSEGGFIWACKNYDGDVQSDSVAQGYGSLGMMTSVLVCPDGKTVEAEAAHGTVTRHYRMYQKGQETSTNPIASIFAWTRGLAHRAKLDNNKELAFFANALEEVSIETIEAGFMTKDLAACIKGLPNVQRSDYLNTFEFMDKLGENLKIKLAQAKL
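IDH1-R132H (0.5 ug/mL) preincubated 30 min with compound, then NADPH (0.016 mM) and alpha-KG (2 mM) added; 80 min at RT, pH 7.5. Remaining NADPH coupled via diaphorase/resazurin to fluorescence (540/590 nm); concentration-response curves normalized to no-enzyme control.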
ATXN2 expr inh: reduces ATXN2 reporter expression in HEK-293 cells. 360,000 tested, 0.72% active. HEK-293 ATXN2-luciferase reporter, luminescence, 24 h. Potency, µM (series often up to 57 µM), for the others: at the highest dose activity change, negative = inhibition, usual class: inhibitors; further: potency means the concentration at half of the fitted maximal effect; on the % scale 0 is the no-effect control and ±100 the full control effect; nearly all actives have a fitted effect of over 55% in size
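ATXN2-luciferase reporter cells (luciferase flanked by upstream and downstream ATXN2 gene portions) were treated 24 h at 37 °C with compounds at up to 57 uM. SteadyGlo luminescence gave expression; GF-AFC fluorescence gave viability.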
LDHA inh: LDHA (human) enzyme inhibition | activity change, % (values are at about 110 or 230 µM) | 480,000 tested, 0.15% active | P00338 | purified LDHA, NADH/diaphorase-resazurin fluorescence; active compounds read low; in the data active means activity change below about -30%; inconclusive means mostly about -25% to -30%;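 further: plate controls were DMSO wells for no effect and wells without enzyme for full effect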
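LDH5 2 nM; NADH 0.06 mM, pyruvate 0.2 mM; 200 mM Tris pH 7.4, EDTA, Tween-20; 5 min RT. Detection: diaphorase 0.133 mg/mL + resazurin 37 µM, fluorescence ex540/em590 at 0 and 20 min; normalized to enzyme-free and DMSO wells.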
ATXN viability: viability counter-screen for ATXN expression inhibitors; S2 cells (HEK-293 line with an ATXN2-luciferase reporter) viability, CellTiter-Fluor protease fluorescence, 24 h; Potency, µM (top dose mostly 56.7 µM), hits mostly cytotoxic; AID 651635; 400,000 tested, 0.49% active; further: potency means the concentration at half of the fitted maximal effect; nearly all actives have a fitted effect of over 40% in size
TGFb inhibitor: TGF-b pathway inhibition; HepG2 CAGA-GFP TGF-b/SMAD3 reporter, GFP fluorescence, 18 h; TGF-beta stimulated, 500 pg/mL final; Potency, µM (series often up to 46.1 µM), for inactives: at the highest dose activity, negative = inhibition, most hits filed as inhibitors; 410,000 tested, 1.2% active; AID 588855; further: potency means the concentration at half of the fitted maximal effect; on the % scale 0 is the no-effect control and ±100 the full control effect; nearly all actives have a fitted effect of over 65% in size
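Read-out: total well GFP (ex488/em500-530) summed from mean per-cell fluorescence. Cells: HEPG2 CAGA-GFP, 1% FBS DMEM, 18 h at 37 degrees C with 500 pg/mL final TGF-beta. Unstimulated wells served as the full-inhibition control; stimulated DMSO wells = 0%.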
HepG2 viability: HepG2 cytotoxicity, counter-screen for TGF-b inhibitors; HepG2 CAGA-GFP viability, ATP luminescence, 18 h; 410,000 tested, 0.76% active; AID 588856; Potency, µM (doses to about 46.1 µM), for inactives: at the top dose activity change, negative = cytotoxicity, actives largely listed as cytotoxic; further: potency means the concentration at half of the fitted maximal effect
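CellTiter-Glo luminescence gave cytotoxicity after 18 hours at 37 degrees C. The cells were HepG2 CAGA-GFP in 1% FBS DMEM, stimulated with 500 pg/mL TGF-beta after compound addition. %Activity was normalised to no-cell wells (complete cell-killing) and DMSO (no toxicity), and curves were fitted and classified.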
Resorufin autofl: counter-screen for mutant IDH1 inhibitors: fluorescence interference. shares compounds with IDH1 R132H inh. Resorufin detection reagent fluorescence interference, cell-free. inhibition of signal, % at 51.2 µM. 750 tested, under 10 active. AID 623980;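 further: 0% = wells with normal resorufin and full inhibition = wells lacking resorufin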
WT IDH1 inh: inhibits human wild-type IDH1, mutant selectivity check; shares compounds with IDH1 R132H inh; WT IDH1 enzyme, NADPH diaphorase/resazurin fluorescence; Potency, µM (titrated, usually from 115 µM), for inactives: at the highest dose activity change, negative = inhibition, most hits filed as inhibitors; 750 tested, 9% active;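 further: potency means the concentration at half of the fitted maximal effect; 0% = full WT IDH1 enzyme control and full inhibition = no enzyme wells; nearly all actives have a fitted effect of over 55% in size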
Target sequence (O75874 whole entry, looked up): as the sequence (O75874 whole entry R132H, stated change not applied) above, with H132R counted along it
IDH1 R132H conf: mutant IDH1 (human) inhibition, confirmed; shares compounds with IDH1 R132H inh; IDH1 R132H enzyme, NADPH diaphorase/resazurin fluorescence; Potency, µM (highest dose often 76.6 µM), without a hit: at the highest dose activity change, negative = inhibition, usual class: inhibitors; 750 tested, 83% active; further: potency means the concentration at half of the fitted maximal effect; nearly all actives have a fitted effect of over 50% in size
Starred values were filed as active, the others as inactive; i = inactive; ? = inconclusive; . = not tested or not shown; [ ] = remark or other dose. Unless noted, the call rests on the fitted dose curve; in most records, active means well fitted curve in the direction sought with a large enough effect; inconclusive means small, poorly fitted or top-dose-only effect, or another doubt; inactive means no such curve, though single readings can be large; an effect the other way counts as inactive or inconclusive.

SMILES	IDH1 R132H inh	ATXN2 expr inh	LDHA inh	ATXN viability	TGFb inhibitor	HepG2 viability	Resorufin autofl	WT IDH1 inh	IDH1 R132H conf
COc1cccc(C(C(=O)NC2CCCCC2)N(C(=O)c2ccco2)c2ccc(-n3cnnn3)c(C)c2)c1 (configuration not stated)	-1%	5%	0	i	10%	-1%	.	.	.
CCCCOc1ccc(/C=N/NC(=S)Nc2cccc(C)c2C)cc1	?	-8%	1	i	3%	-17%	2	-1%	11µM*
Clc1ncccc1-c1nnn(-c2ccccc2)n1	11%	94%	-9	i	-9%	-24%	.	.	.
CC(=O)N1CCN(c2ccccc2NC(=O)c2ccc(-c3cccc([N+](=O)[O-])c3)o2)CC1	?	-15%	-4	i	-2%	-3%	2	2%	?
COc1cccc(C2c3c(-c4ccccc4O)n[nH]c3C(=O)N2Cc2ccco2)c1 (configuration not stated)	52µM*	.	-1	?	?	-23%	0	-5%	40µM*
O=C(NC1CCCC1)C(c1ccccc1F)N(C(=O)c1csnn1)c1ccccc1 (configuration not stated)	?	-2%	-10	i	11%	6%	-3	8%	16µM*
CCOC(=O)C1CN(Cc2ccccc2)C(=O)C1=O (configuration not stated)	0%	-2%	-9	i	30%	0%	.	.	.
COCCNc1nc(NC(C)C)nc2ccsc12	.	4%	-3	i	-16%	-7%	.	.	.
O=C(O)CCn1c(=O)n(CCC(=O)O)c(=O)n(CCC(=O)O)c1=O	?	-12%	0	i	-14%	-11%	3	5%	-4%
CCN(CC)S(=O)(=O)c1ccc2c(c1)N(CC(=O)Nc1ccc(Cl)cc1)C(=O)C1CCCN21 (configuration not stated)	?	.	2	.	-3%	-6%	4	-2%	28µM*
COc1ccc(CC(=O)OCC(=O)Nc2cc(S(=O)(=O)N3CCOCC3)ccc2N2CCCC2)cc1	0%	-3%	2	i	-12%	0%	.	.	.
Cc1cc(NC(=O)CCC(=O)N(c2cccc(F)c2)C(C(=O)NC2CCCC2)c2ccc(C)o2)no1 (configuration not stated)	?	-5%	-8	i	7%	0%	-1	-4%	22µM*
COc1ccc(CNn2cnnc2)c(O)c1	0%	-7%	1	i	21%	4%	.	.	.
Cc1cc(C)nc(N/N=C/C2=C(N3CCOCC3)C(=C/c3ccccc3)/CC2)n1	29µM*	-28%	-5	i	?	-14%	-4	2%	20µM*
COc1cc(C2c3c(-c4ccccc4O)n[nH]c3C(=O)N2Cc2ccco2)ccc1OCC(C)C (configuration not stated)	?	.	9	.	?	-111%	1	-19%	20µM*
COc1cc(C2Oc3cc(C4Oc5cc(O)cc(O)c5C(=O)C4O)ccc3OC2CO)ccc1O (configuration not stated)	-8%	-4%	-4	i	2%	-10%	.	.	.
Cc1cccc(N(C(=O)c2snc(C(N)=O)c2N)C(C(=O)NCc2ccccc2)c2ccncc2)c1 (configuration not stated)	?	?	-6	?	?	-68%	-6	8%	35µM*
Cc1cccn2c(=O)c(/C=C(\C#N)S(=O)(=O)c3ccccc3)c(N3CCC(C(N)=O)CC3)nc12	?	-1%	-2	i	-1%	-3%	1	-1%	40µM*
Cc1ccccc1N(C(=O)Cc1c[nH]c2ccccc12)C(C(=O)NC1CCCCC1)c1ccco1 (configuration not stated)	?	-27%	-6	i	-6%	-30%	-1	0%	13µM*
Cc1ccc(N(C(=O)Cc2c[nH]c3ccccc23)C(C(=O)NC2CCCCC2)c2ccco2)cc1 (configuration not stated)	?	?	2	?	?	-41%	6	-3%	6.3µM*
O=C(N/N=C/c1ccc([N+](=O)[O-])o1)C1CCCC1	-4%	-32%	-7	i	?	-72%	.	.	.
CCOc1cc2nc(-c3ccc(OC)c(OC)c3)nc(N3CCOCC3)c2cc1OC	?	-14%	3	i	3%	-44%	-14	-10%	16µM*
O=C1c2cccc3cccc(c23)C(=O)N1OS(=O)(=O)c1ccc(Cl)cc1	18%	-7%	-11	i	12%	-4%	.	.	.
COc1ccc(NS(=O)(=O)c2cc(C(=O)OC(C)C(=O)N3CCOCC3)ccc2Cl)cc1 (configuration not stated)	6%	-5%	2	i	-1%	0%	.	.	.
O=C(NC1CCCCC1)C(c1cccs1)N(C(=O)c1ccccn1)c1ccccc1 (configuration not stated)	?	.	0	?	-1%	11%	-1	6%	?
O=C(O)c1ccc(Cl)c(S(=O)(=O)N(Cc2ccccc2)c2ccc(Cl)cc2)c1	-13%	-18%	1	i	-16%	-25%	.	.	.
Cc1ccc2c(c1)/C(=N/N1C(=O)c3ccccc3C1=O)C(=O)N2	46µM*	-4%	4	i	2%	0%	1	6%	7.9µM*
OC(c1ccc(Cl)cc1Cl)C(Cc1cccnc1)n1cncn1 (configuration not stated)	2%	-1%	-2	?	2%	-1%	.	.	.
CCCOc1ccc(F)cc1-c1cc(C(=O)Nc2ccc(OC)c(OC)c2)[nH]n1	.	?	0	?	?	-24%	.	.	.
CC(=O)c1cccc(N(C(=O)CS(=O)CC(=O)Nc2ccc(F)cc2)C(C(=O)NC2CCCCC2)c2ccc(C)o2)c1 (configuration not stated)	?	-8%	-10	i	-8%	-23%	0	1%	16µM*
